{
  "source": "paper PMC4336329",
  "about": "(PLoS ONE, 2015)",
  "note": "Screen size: about 310,000 compounds; about 14,000 (4.5%) showed an effect of 50% or more. Effects have a minus sign here. For the sample, strong results were picked, then their nearest neighbours and some compounds at random.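 Note: peak tail current of the secondary pulse compared with the same well before compound.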",
  "data": [
    {"biological_target": "human ether-à-go-go-related gene (hERG) potassium channel (human, UniProt Q12809)", "sequence (Q12809 whole entry, looked up)": "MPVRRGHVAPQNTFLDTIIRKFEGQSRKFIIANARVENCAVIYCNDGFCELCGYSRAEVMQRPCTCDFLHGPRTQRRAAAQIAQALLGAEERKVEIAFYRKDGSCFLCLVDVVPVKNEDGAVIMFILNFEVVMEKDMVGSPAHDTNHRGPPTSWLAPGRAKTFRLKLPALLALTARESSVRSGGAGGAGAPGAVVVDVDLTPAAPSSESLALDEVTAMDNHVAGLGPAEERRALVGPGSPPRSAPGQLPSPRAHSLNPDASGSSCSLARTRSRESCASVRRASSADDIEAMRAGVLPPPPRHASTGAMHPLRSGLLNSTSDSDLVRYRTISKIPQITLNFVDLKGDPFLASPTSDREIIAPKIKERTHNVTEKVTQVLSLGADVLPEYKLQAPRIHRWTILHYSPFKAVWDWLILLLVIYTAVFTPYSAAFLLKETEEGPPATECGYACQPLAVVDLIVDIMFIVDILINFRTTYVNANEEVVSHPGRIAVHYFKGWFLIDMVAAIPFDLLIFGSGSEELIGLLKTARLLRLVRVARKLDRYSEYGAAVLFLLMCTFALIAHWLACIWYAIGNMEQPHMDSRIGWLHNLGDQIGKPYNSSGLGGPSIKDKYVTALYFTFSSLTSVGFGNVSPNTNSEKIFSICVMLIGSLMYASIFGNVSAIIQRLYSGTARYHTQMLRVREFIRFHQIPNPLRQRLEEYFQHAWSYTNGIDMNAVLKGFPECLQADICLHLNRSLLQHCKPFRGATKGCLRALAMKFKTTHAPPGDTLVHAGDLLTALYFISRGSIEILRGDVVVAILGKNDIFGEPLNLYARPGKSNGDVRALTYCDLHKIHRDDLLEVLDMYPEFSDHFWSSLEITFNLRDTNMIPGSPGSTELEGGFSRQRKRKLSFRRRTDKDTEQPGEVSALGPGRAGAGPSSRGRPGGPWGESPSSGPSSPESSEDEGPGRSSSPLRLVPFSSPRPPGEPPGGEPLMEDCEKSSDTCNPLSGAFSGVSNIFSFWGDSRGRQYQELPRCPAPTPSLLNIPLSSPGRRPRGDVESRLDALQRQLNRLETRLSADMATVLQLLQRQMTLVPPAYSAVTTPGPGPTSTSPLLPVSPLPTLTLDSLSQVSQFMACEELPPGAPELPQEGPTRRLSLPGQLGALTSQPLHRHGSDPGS", "experiment": "primary screen, population patch clamp on CHO cells stably expressing hERG; higher = less effect of the substance", "units": {"hERG current change (%, negative = inhibition) at 10uM": "%"}, "values": [
      {"smiles": "O=c1c2[nH]c3ccccc3c2ncn1CCCn1ccnc1", "hERG current change (%, negative = inhibition) at 10uM": -41.8},
      {"smiles": "O=C(CSc1nc2ccccc2c(=O)n1Cc1ccco1)N1CCN(c2ccccc2)CC1", "hERG current change (%, negative = inhibition) at 10uM": -74.9},
      {"smiles": "O=c1/c(=C/c2ccco2)sc2nc(-c3ccccc3Br)nn12", "hERG current change (%, negative = inhibition) at 10uM": 12.7},
      {"smiles": "COc1cccc(CNn2cnnc2)c1OCc1ccccc1F", "hERG current change (%, negative = inhibition) at 10uM": 6.85},
      {"smiles": "CCN1CCN(CCC(=O)Nc2ccc(Br)c(C)c2)CC1.Cl", "hERG current change (%, negative = inhibition) at 10uM": -30.8},
      {"smiles": "COc1ccc(Cl)cc1NC(=O)CNc1ccccc1CN(C)C1CCCCC1", "hERG current change (%, negative = inhibition) at 10uM": -37.9},
      {"smiles": "COc1ccc(CCNC(=O)CSc2n[nH]c(N)n2)cc1OC", "hERG current change (%, negative = inhibition) at 10uM": 30.1},
      {"smiles": "O=C(CN1CCN(Cc2ccccc2)CC1)Nc1ccccc1", "hERG current change (%, negative = inhibition) at 10uM": -26.9},
      {"smiles": "CCC[n+]1c2ccccc2cc2ccccc21.[I-]", "hERG current change (%, negative = inhibition) at 10uM": 23.7},
      {"smiles": "Cc1nc2c3ccccc3nc(SCC(=O)c3ccc(Cl)cc3)n2n1", "hERG current change (%, negative = inhibition) at 10uM": 2.48},
      {"smiles": "CC(=O)c1sc(-c2ccc(F)cc2)cc1NS(=O)(=O)c1ccc(C)cc1", "hERG current change (%, negative = inhibition) at 10uM": 7.93},
      {"smiles": "CCCC(=O)N(CCN1CCOCC1)c1nc2c(OCC)cccc2s1.Cl", "hERG current change (%, negative = inhibition) at 10uM": 9.08},
      {"smiles": "CCN(CC)S(=O)(=O)c1ccc(-c2cn3cc(Cl)ccc3n2)cc1", "hERG current change (%, negative = inhibition) at 10uM": 2.07},
      {"smiles": "Cc1ccc(NC(=O)CN(C)C2CCCCC2)cc1Br.Cl", "hERG current change (%, negative = inhibition) at 10uM": -28.8},
      {"smiles": "CCn1cc(CN2CCCC(CO)(Cc3ccc(F)cc3)C2)c2ccccc21", "note": "(centres unmarked)", "hERG current change (%, negative = inhibition) at 10uM": -32},
      {"smiles": "CCOC(=O)c1c(NC(=O)CCS(=O)(=O)c2ccccc2)sc2c1CCN(C(C)C)C2.Cl", "hERG current change (%, negative = inhibition) at 10uM": -72.4},
      {"smiles": "Cc1cc(C)nc(S/C=C/C(=O)c2ccccc2F)n1", "hERG current change (%, negative = inhibition) at 10uM": 5.02},
      {"smiles": "COc1ccccc1/C=C1\\SC(=O)N(CC(=O)N(C)C2CCS(=O)(=O)C2)C1=O", "note": "(centres unmarked)", "hERG current change (%, negative = inhibition) at 10uM": 11.5},
      {"smiles": "COc1cc2c(=O)n(Cc3ccco3)c(=O)n(CC(=O)c3ccc(Br)cc3)c2cc1OC", "hERG current change (%, negative = inhibition) at 10uM": -3.02},
      {"smiles": "Cc1sc2ncnc(NCC(c3ccco3)N3CCCC3)c2c1C", "note": "(centres unmarked)", "hERG current change (%, negative = inhibition) at 10uM": -51.5},
      {"smiles": "CCOc1ccccc1N1CCN(C(=O)c2ccccc2)CC1", "hERG current change (%, negative = inhibition) at 10uM": 11},
      {"smiles": "Oc1ccc(C2=Nn3c(nnc3-c3ccco3)SC2)cc1O", "hERG current change (%, negative = inhibition) at 10uM": 0.591},
      {"smiles": "COc1ccc(-n2c(=O)c3ccccc3n(CC(=O)c3ccccc3)c2=O)cc1OC", "hERG current change (%, negative = inhibition) at 10uM": -1.32},
      {"smiles": "CCCCN(CC)CCCNC(=O)c1cn(C)c2ccc(S(=O)(=O)N(C)C3CCCCC3)cc2c1=O", "hERG current change (%, negative = inhibition) at 10uM": -73.2},
      {"smiles": "COc1ccc(CNc2nc3ccccc3n2C)c(O)c1", "hERG current change (%, negative = inhibition) at 10uM": 1.38},
      {"smiles": "Cc1[nH]c2ccccc2c1C(=O)C(C)OC(=O)c1ccc(Cl)nc1", "note": "(centres unmarked)", "hERG current change (%, negative = inhibition) at 10uM": -12.9},
      {"smiles": "CN1CCN(C(=O)c2cc3nc(-c4ccccc4)cc(-c4ccccc4)n3n2)CC1", "hERG current change (%, negative = inhibition) at 10uM": -38.3},
      {"smiles": "Cc1ccc(NC2c3ccccc3C(=O)N2c2cccnc2)cc1", "note": "(centres unmarked)", "hERG current change (%, negative = inhibition) at 10uM": -21.5},
      {"smiles": "Cc1cc(/C=N/n2cnnc2)c(C)n1-c1ccccc1", "hERG current change (%, negative = inhibition) at 10uM": -4.02},
      {"smiles": "Nc1nc(CN2CCN(c3ccccn3)CC2)nc(Nc2ccc(Cl)cc2)n1", "hERG current change (%, negative = inhibition) at 10uM": -74.8},
      {"smiles": "CNC(=O)c1ccc(NC(=O)CC2SC(N3CCCC3)=NC2=O)cc1", "note": "(centres unmarked)", "hERG current change (%, negative = inhibition) at 10uM": -4.89},
      {"smiles": "CC(=O)O.COc1c(O)ccc(C2NC(=O)NC(C)=C2C(=O)Nc2ccccc2C)c1[N+](=O)[O-]", "note": "(centres unmarked)", "hERG current change (%, negative = inhibition) at 10uM": 31.9},
      {"smiles": "NC(=O)c1ccc(N2CCN(c3ccccc3F)CC2)c([N+](=O)[O-])c1", "hERG current change (%, negative = inhibition) at 10uM": -25.5},
      {"smiles": "Cc1ccc2c(c1)N(C(=O)CCC(=O)NCCCN1CCN(C)CC1)CCO2", "hERG current change (%, negative = inhibition) at 10uM": -5.06},
      {"smiles": "Cl.O=C(/C=C/c1ccccc1)N1CCN(CC(O)COc2ccccc2)CC1", "note": "(centres unmarked)", "hERG current change (%, negative = inhibition) at 10uM": -69.7},
      {"smiles": "COc1cccc2c3c(c(C)nc12)CCN3c1ccccc1", "hERG current change (%, negative = inhibition) at 10uM": -54.6},
      {"smiles": "CCN(CC)S(=O)(=O)c1ccc2nc(CCl)[nH]c2c1", "hERG current change (%, negative = inhibition) at 10uM": -16.7},
      {"smiles": "CCOC(=O)C1CCCN(Cc2cc(=O)oc3cc(C)c(C)cc23)C1", "note": "(centres unmarked)", "hERG current change (%, negative = inhibition) at 10uM": -19.3},
      {"smiles": "COc1cc(CN2CCC(C(N)=O)CC2)ccc1OCc1ccccc1.O=C(O)C(=O)O", "hERG current change (%, negative = inhibition) at 10uM": -39.9},
      {"smiles": "Cc1cc(OCC(=O)NCCCn2ccnc2)c2c(C)c(C)c(=O)oc2c1", "hERG current change (%, negative = inhibition) at 10uM": -63.6},
      {"smiles": "Cc1cc(C)cc(N=C2NC(=O)/C(=C/c3cccs3)S2)c1", "hERG current change (%, negative = inhibition) at 10uM": 14.7},
      {"smiles": "COc1ccccc1N1CCN(C(=O)c2ccc(Cl)c(S(=O)(=O)NCc3ccco3)c2)CC1", "hERG current change (%, negative = inhibition) at 10uM": -14.2},
      {"smiles": "CC1CCN(CCOc2ccc(Cl)c(Cl)c2)CC1", "hERG current change (%, negative = inhibition) at 10uM": -46.3},
      {"smiles": "Cc1cccn2c(=O)c3cc(C(=O)NC4CCCCC4)c(=N)n(Cc4ccccc4)c3nc12", "hERG current change (%, negative = inhibition) at 10uM": -74.6},
      {"smiles": "Cc1ccc(C(C(=O)NC2CCCCC2)N(C(=O)c2csnn2)C2CC2)o1", "note": "(centres unmarked)", "hERG current change (%, negative = inhibition) at 10uM": -57.6},
      {"smiles": "CCOC(=O)C1C(=O)CC(C)(O)C(C(=O)OCC)C1c1ccc([N+](=O)[O-])cc1", "note": "(centres unmarked)", "hERG current change (%, negative = inhibition) at 10uM": -8.06},
      {"smiles": "CCN(CC)C(=O)Oc1cc2c(-c3cc4cccc(OC)c4o3)cc(=O)oc2cc1C", "hERG current change (%, negative = inhibition) at 10uM": 9.85}
    ]}
  ]
}
